# Assay outcomes: PubChem BioAssay, The Scripps Research Institute Molecular Screening Center
# An excerpt weighted towards active compounds, which were near 4.1% of everything screened.
# DAX1 inh-1 = DAX1 (NR0B1) inhibitors, primary screen, cell-based, HEK293, Gal4-DAX1, luciferase luminescence | Nuclear receptor subfamily 0 group B member 1 (Homo sapiens), P51843 | HEK293 Gal4-DAX1 luciferase reporter | 340,000 tested, 0.99% active | AID 504766, 2011 | inhibition, % at 6.75 µM;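 active means inhibition above the mean over all tested compounds plus 3 SD, cut at about 4.2% in these data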;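 further: 0% = DAX1-transfected cells with DMSO and 100% = empty-vector control cells with DMSO; inhibition shows as a rise in luminescence from relieved DAX1 repression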
# Target sequence (P51843 207-470 limits assumed): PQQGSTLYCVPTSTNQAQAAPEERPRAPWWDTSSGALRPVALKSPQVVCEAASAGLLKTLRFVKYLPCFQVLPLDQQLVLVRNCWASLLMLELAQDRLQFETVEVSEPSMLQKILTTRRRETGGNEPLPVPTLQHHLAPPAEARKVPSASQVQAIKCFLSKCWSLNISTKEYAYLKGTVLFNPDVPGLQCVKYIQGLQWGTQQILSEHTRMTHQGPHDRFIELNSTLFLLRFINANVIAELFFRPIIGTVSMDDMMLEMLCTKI
# hgDAF12 agonist = H. glycines DAF-12 receptor agonists, primary screen, cell-based, luminescence, HEK293, GAL4 fusion, UAS-luciferase. 370,000 tested, 1.8% active. activation, % at 6.8 µM. HEK293 GAL4-hgDAF12 UAS-luciferase reporter, agonist luminescence; normalized to butyrate control. Nuclear hormone receptor DAF-12 (Heterodera glycines), GAL4 fusion;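 active means activation above a cutoff set at the mean of all screened compounds plus 3 SD, cut at about 10% in these data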;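 further: 0% = DMSO wells and 100% = sodium butyrate wells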
# DAX1 inh-2 = DAX1 (NR0B1) inhibitors on StAR promoter, primary screen, cell-based, luminescence, SF-1 (NR5A1), full-length DAX-1. 370,000 tested, 1.1% active. HEK293T StAR-luciferase reporter, SF-1/DAX-1 repression relief. inhibition, % at 6.8 µM;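 active means inhibition above the mean over all tested compounds plus 3 SD, cut at about 3.6% in these data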;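 further: 0% = DAX-1 cells with DMSO and 100% = cells lacking DAX-1 with DMSO; higher inhibition means more luminescence from relief of DAX-1 repression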
# ssDAF12 agonist = S. stercoralis DAF-12 nuclear receptor activators, primary screen, cell-based, luminescence, HEK293, GRIP1 co-expression, lit1-tk-luc | HEK293 ssDAF-12/GRIP1 lit1-tk-luc reporter; % of 3 µM dafachronic acid response | Nuclear hormone receptor DAF-12 (Strongyloides stercoralis) | 370,000 tested, 1% active | activation, % at 6.8 µM;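 active means activation above the mean over all tested compounds plus 3 SD, cut at about 0.9% in these data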;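 further: 0% = DMSO-only wells and 100% = 3 µM delta7-dafachronic acid wells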
# hcDAF-12 act = H. contortus DAF-12 nuclear receptor activators, primary screen, cell-based, luminescence, HEK293, lit1-tk-luc reporter; HEK293 hcDAF-12 lit1-tk-luc reporter; 0% DMSO, 100% Δ7-dafachronic acid; activation, % at 6.8 µM; 370,000 tested, 1.4% active;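 active means activation above the mean of all tested compounds plus 3 SD, cut at about 5.5% in these data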;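 further: 100% = response to 3 µM Δ7-dafachronic acid high control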
# * = called active by the depositor; x = no result given.
SMILES,DAX1 inh-1,hgDAF12 agonist,DAX1 inh-2,ssDAF12 agonist,hcDAF-12 act
CCCS/C(N)=N/N=C/c1cc(C)ccc1O,3,11*,2,1,4
CC(=O)Nc1ccc(C(=O)N(C)C(C(=O)Nc2ccc(C)cc2)c2ccccn2)cc1 (stereo not given),-1,1,0,0,4
Cc1ccc2nc(/C(C#N)=C/c3ccc(O)c(O)c3)[nH]c2c1,2,1,0,-1,-2
CSc1nnc2c(n1)c(C)nn2-c1ccc(C)cc1,2,4,0,1.3*,5
O=c1c2cc3cc(Cl)ccc3nc2ncn1N1CCCCC1,x,6,3,0.9*,3
C/C(=N\NC(=O)c1cccs1)c1ccc2ccccc2c1,4,11*,2,-1,3
Cc1cc(C(=O)Nc2cccnc2)no1,1,x,x,x,x
Cc1c(-c2cc(Br)ccc2O)nc2cc3c(cc2c1C)OCO3,4.3*,5,0,-1,0
Nc1cc2c(cc1Br)-c1ccc(F)cc1C2O (stereo not given),2,12*,0,1,3
COc1ccc(C)c2sc(=NC(=O)C(C)C)n(C)c12,0,-1,-1,-1,2
O=C(COC(=O)C1COc2ccccc2O1)NC(=O)Nc1ccc2c(c1)OCCO2 (stereo not given),1,4,-1,0,5.8*
CCOC(=O)N1C(=O)C[C@](Sc2ccc(OC)cc2)(C(=O)N(C)C)[C@H]1c1ccc(OC)cc1,x,9,-2,-1,0
O=C(NCCc1ccccc1)C1CCCN1C(=O)Nc1ccc(F)cc1 (stereo not given),5.1*,0,0,-1,3
Cc1ccc(C2=CCN(C)C(=O)N2c2ccccc2)cc1,x,1,0,0,3
O=c1[nH]c2ccccc2n1C1CCCCC1,6.1*,0,0,-2,-1
COC(=O)[C@]12C[C@H](CC(=O)N3CCCCC3)C(=O)N(CCc3ccc(OC)c(OC)c3)C1=C[C@H](COCc1ccccc1)O[C@@H]2C,x,0,0,-1,-1
O=C(N/N=C/c1ccc(Cl)cc1Cl)c1n[nH]c2c1CCCC2,0,2,1,-1,0
CCOc1ccc(-n2c(SCC(=O)Nc3cccc4ccccc34)nnc2-c2ccncc2)cc1,x,0,-3,0,-2
COc1ccc(-c2cc(-c3nnc(SCC(=O)N4CCOCC4)n3N)[nH]n2)cc1,x,3,0,-1,-1
COc1ccccc1/C=C/C=N/n1c(-c2ccccn2)n[nH]c1=S,1,5,1,-1,5.6*
O=c1[nH]c(NCCO)nc2c1C1(CCCC1)Cc1ccccc1-2,1,0,0,-1,-1
CC(C)CCSc1nc2ccccc2[nH]1,4,13*,2,-1,1
COc1ccc(CNC(=O)c2ccc(N3CCOCC3)c([N+](=O)[O-])c2)cc1,0,-1,-1,-1,0
COc1cccc(CN(C)[C@H]2C[C@H]3c4[nH]c5ccccc5c4CCN3C[C@H]2[C@H](C)O)c1OC,x,1,1,-1,-1
COCCNC(=O)C1(C)C=CC2(CCCCC2)N1C(=O)c1ccccc1 (stereo not given),4.7*,2,0,-1,0
SMILES,DAX1 inh-1,hgDAF12 agonist,DAX1 inh-2,ssDAF12 agonist,hcDAF-12 act
CCCCCCC1(C)NC(=S)N(c2ccccc2)N1 (stereo not given),0,1,0,5.7*,1
Cc1cccnc1NC(=O)c1ccc(S(=O)(=O)NCc2ccco2)cc1,1,0,1,0,-1
O=S1(=O)c2c(cccc2N2CCSCC2)Oc2ccccc2CN1Cc1cn(Cc2ccc(C(F)(F)F)cc2)nn1,x,-1,-2,0,-1
O=C(CCn1c(=S)oc2ccccc21)Nc1cccc(O)c1,-1,3,-1,-2,0
O=C(Nc1ccc2c(c1)OCO2)Nc1ccc(F)cc1F,2,11*,3,-1,0
COc1ccc(CC(=O)Nc2ccc(-c3nc4cc(C)ccc4o3)c(O)c2)cc1OC,0,3,1,-1,1
CCC(C)NS(=O)(=O)c1ccc2[nH]c(=O)oc2c1 (stereo not given),x,-4,1,-1,-2
O=C(Cc1c(F)cccc1Cl)Nc1nc2ccccc2s1,1,6,0,-2,0
CCOC(=O)[C@@]12CCCC=C1N(CCc1ccc(Cl)cc1)C(=O)[C@H]2CC(=O)N1CCOCC1,x,-6,-3,-2,-5
O=S(=O)(N[C@@H]1CCCC[C@@H]1N1CCOCC1)c1ccc(Cl)cc1,x,-1,x,-2,-2
Cc1noc(C)c1NC(=O)N(C)C[C@H]1OCCCC[C@@H](C)Oc2ccc(NC(=O)Nc3ccc(F)cc3)cc2C(=O)N([C@@H](C)CO)C[C@H]1C,5.1*,-1,0,-2,-1
C=C(C)c1sc(-c2ccccc2)nc1C,x,1,0,-1,0
CCCC(=O)Nc1ccc(-c2cnc(-c3ccc(NC(=O)CCC)cc3)nc2)cc1,1,4,0,-1,0
COC(=O)[C@]12C[C@H](CC(=O)N3CCCCC3)C(=O)N(CCC3=CCCCC3)C1=C[C@H](COCc1ccccc1)O[C@@H]2C,x,0,0,-1,-3
CC(=O)Nc1ccc(NC(=O)c2ccc([N+](=O)[O-])cc2Cl)cc1,1,1,0,-2,-2
NC(=O)C1(N2CCCCC2)CCN(S(=O)(=O)c2cc(Cl)ccc2Cl)CC1,4.6*,-1,1,0,2
NNC(=O)c1ccc(Oc2cc(Cl)cc(Cl)c2)o1,4.3*,-1,0,0,-1
O=C1NC(c2ccccc2)=N/C1=C/c1ccco1,2,9,2,1.0*,3
O=C(Nc1nc(Cc2ccccc2)c(Cc2ccccc2)n1Cc1ccccc1)c1ccccc1,x,-1,0,-1,-1
N=c1n(CCN2CCCCC2)c2ccccc2n1CC(O)c1ccco1 (stereo not given),5.1*,0,1,-1,2
NNC(=O)c1ccc(CSc2nc3ccccc3s2)cc1,-1,11*,0,-1,6.1*
CC(=O)Nc1cccc(NC(=O)Nc2ccc(F)cc2F)c1,0,4,-1,1.3*,-2
Cc1ccc(OCC(=O)Nc2cccc(C)n2)c(C)c1,1,11*,3,0,4
CCN1C(Nc2ccccc2)=NC[C@@H]1CC(C)C,2,0,0,-1,-1
O=C(CSc1cn(CC(=O)N2CCOCC2)c2ccccc12)N1CCOCC1,1,1,0,0,2
Cc1nc(NC(=O)c2cccc(Cl)c2)sc1C(=O)N1CCCCC1,0,11*,2,-1,0
